# Measurements published in the supplement of paper PMC13380429.
# Unmarked numbers belong to inactive results.
# System: Vero E6 infected with SARS-CoV-2
# Assay: inhibition of SARS-CoV-2 cytopathic effect; higher = more antiviral protection, active = above 15
# Conditions: 48 h
Structure (SMILES),inhibition of SARS-CoV-2 cytopathic effect (1 nM),inhibition of SARS-CoV-2 cytopathic effect (8.33 nM) [%],inhibition of SARS-CoV-2 cytopathic effect (100 nM) [%],inhibition of SARS-CoV-2 cytopathic effect (833.33 nM) [%],inhibition of SARS-CoV-2 cytopathic effect (10000 nM) [%]
CC1=NN(c2ccccc2)C(=O)C1 [edaravone],1.36%,0.66,-0.76,0.1,3.57
CN(C[C@@H]1COCCO1)S(=O)(=O)Nc1ccc2ccc3ncc(-c4cnn(C)c4)cc3c(=O)c2c1,-0.78%,1.08,-0.46,-1.97,-4.16
COc1ccccc1NC(=O)OCC1CCN(C(=O)OC(C)(C)C)CC1,0.55%,-0.78,1.48,-0.14,0.81
CNC(=O)c1c(I)c(NC(C)=O)c(I)c(C(=O)O)c1I [iothalamic-acid-d3],-5.17%,-2.14,-1.59,0.31,-1.65
CCOC1O[C@H]([C@@H](COCc2ccccc2)OCc2ccccc2)[C@H](OCc2ccccc2)[C@H]1O (stereo not given in full) [tribenoside],-7.21%,-1.54,-0.86,0.08,1.9
CC(=O)O[C@H]1CC[C@@]2(C)C(=CC[C@@H]3[C@@H]2CC[C@]2(C)C(c4cccnc4)=CC[C@@H]32)C1 [abiraterone-acetate],-0.73%,0.99,-0.37,-1.43,-0.75
CC(C)(C)NC[C@H](O)COc1cccc2c1CCCC2=O [levobunolol],-6.66%,-1.55,-0.235,2.58,2.67
CCC(CC)C(c1ccc(Nc2nc3ccccc3s2)cc1)n1cncn1 (stereo not given) [talarozole],3.05%,0.68,0.42,1.31,4.15
Cc1ccc2c(c1CCC(=O)O)CC[C@@H](NS(=O)(=O)c1ccc(Cl)cc1)C2 [terutroban],-4.39%,-2.46,-5.1,-1.42,0.09
CO/N=C1/C[C@@H](C(=O)NC[C@@H](O)c2ccccc2)N(C(=O)c2ccc(-c3ccccc3C)cc2)C1 [OT-R-antagonist-1],-0.95%,1.59,-0.48,1.09,-1.5
CCN(CC)CCOC(=O)C1(C2CCCCC2)CCCCC1 [dicycloverine],17.5% (active),0.53,2.57,0.85,1.16
C=CCNc1c(O)cc2c(O)c1C[C@@H](C)C[C@H](OC)[C@H](O)[C@@H](C)/C=C(\C)[C@H](OC(N)=O)[C@@H](OC)/C=C\C=C(/C)C(=O)N2 [retaspimycin],2.45%,0.93,6.54,5.56,8.73
COc1ccc(CC(=O)NC(/N=C(\NC#N)Nc2cccc3ncccc23)C(C)(C)C)cc1OC (stereo not given),-0.32%,1.83,1.99,1.34,-0.99
O=C(O)C1=C[C@@H](O)[C@@H](O)[C@H](O)C1 [shikimic-acid],2.18%,1.14,0.89,2.68,0.85
Oc1ccc2c3c1O[C@H]1c4[nH]c5ccccc5c4C[C@@]4(O)[C@@H](C2)N(CC2CC2)CC[C@]314 [naltrindole],1.74%,3.59,1.09,0.82,-3.58
CCCCN1CCCC1CNC(=O)c1cc(C#N)c2ccccc2c1OC (stereo not given) [nafadotride],-1.44%,-0.63,-0.23,0.59,0.87
NCc1cc(O)no1 [muscimol],-0.61%,0.05,2.35,0.14,0.49
Cc1ccsc1C(=CCCN1CCC[C@@H](C(=O)O)C1)c1sccc1C [tiagabine],1.59%,1.98,0.33,-3.02,0.65
Clc1ccc(Nc2nnc(Cc3ccncc3)c3ccccc23)cc1 [vatalanib],0.19%,-1.32,0.29,3.79,1.06
N=C(N)NC(=N)NCCc1ccccc1 [phenformin],-3.22%,0.38,-2.7,-2.58,-5.63

Structure (SMILES),inhibition of SARS-CoV-2 cytopathic effect (1 nM),inhibition of SARS-CoV-2 cytopathic effect (8.33 nM) [%],inhibition of SARS-CoV-2 cytopathic effect (100 nM) [%],inhibition of SARS-CoV-2 cytopathic effect (833.33 nM) [%],inhibition of SARS-CoV-2 cytopathic effect (10000 nM) [%]
Cn1c(N2CCCCS2(=O)=O)nc(C(=O)NCc2ccc(F)cc2)c(O)c1=O,-0.4%,-1.76,-4.2,-0.06,-1.72
CC(C)Cc1ccc(C(C)C(=O)NO)cc1 (stereo not given) [ibuproxam],1.38%,1.54,0.99,2.87,1.73
N#Cc1c(O)c2c(-c3ccc(-c4ccccc4O)cc3)csc2[nH]c1=O,-1.57%,-3.91,-1.86,0.75,3.92
O=C(O[C@@H]1Cc2c(O)cc(O)cc2O[C@@H]1c1ccc(O)c(O)c1)c1cc(O)c(O)c(O)c1 [epicatechin-gallate-(-)],-1.08%,3.11,5.77,3.37,-0.51
COc1ccc2c(c1)c(CC(=O)N1CCOCC1)c(C)n2C(=O)c1ccc(Cl)cc1,0.39%,-0.48,1.8,-0.58,-0.85
CC1=NN=C(c2ccc(N)cc2)c2cc3c(cc2C1)OCO3,-2.65%,-5.13,-1.01,2.88,0.44
CC1=C(/C=C/C(C)=C/C=C/C(C)=C/C(=O)Nc2ccc(O)cc2)C(C)(C)CCC1 [fenretinide],2.01%,1.04,0.95,-0.67,2.45
C#Cc1cnc2nc(O)n(C(CC)CC)c2n1 [tirasemtiv],1.57%,-0.65,1.78,2.57,-1.21
CCN(CC)CC#CCOC(=O)C(O)(c1ccccc1)C1CCCCC1 (stereo not given) [oxybutynin],-1.83%,-0.13,-0.11,0.84,8.9
CNC(=O)[C@H](Cc1c[nH]c2ccccc12)NC(=O)[C@@H](CC(=O)NO)CC(C)C [ilomastat],3.69%,1.87,-1.16,2.15,-0.18
CC(C)(C)c1ccc(CN(Cc2cccc(OCC(=O)O)c2)S(=O)(=O)c2cccnc2)cc1 [evatanepag],-1.15%,-0.63,-1.94,-1.15,-2.53
CN(C)CCCCSC(=N)N,-2.5%,-3.4,-2.41,1.23,2.12
CCCCC(=O)O[C@]1(C(=O)CO)[C@@H](C)C[C@H]2[C@@H]3CCC4=CC(=O)C=C[C@]4(C)[C@@]3(F)[C@@H](O)C[C@@]21C,-3%,-2.7,-2.96,-2.78,-4.48
O=C(Nc1cccc(C(F)(F)F)c1)Nc1cc(S(=O)(=O)NC2CC2)ccc1-c1ccsc1,-0.22%,-0.85,0.27,0.38,0.46
O=C1c2ccccc2S(=O)(=O)N1CCCCN1CCN(c2ncccn2)CC1 [ipsapirone],4.62%,2.92,-3.31,1.74,0.15
CCCCCCCCCCCCCCCC(=O)OC(C)C [isopropyl-palmitate],-1.17%,-0.59,0.66,1.48,-2.42
CN(CCOc1ccc(NS(C)(=O)=O)cc1)CCc1ccc(NS(C)(=O)=O)cc1 [dofetilide],-2.98%,-1.43,-1.55,-0.28,-0.36
N#CN1CCCC1 [pyrrolidine-1-carbonitrile],3.76%,2.93,-2,1.38,2.45
CC(C)(S)C(=O)N[C@@H](CS)C(=O)O [bucillamine],0.66%,4.25,5.04,3.9,-4
CC[C@H](C)C[C@H](C)CCCCCCCCC(=O)N[C@H]1C[C@@H](O)[C@@H](NCCN)NC(=O)[C@@H]2[C@@H](O)CCN2C(=O)[C@H]([C@H](O)CCN)NC(=O)[C@H]([C@H](O)[C@@H](O)c2ccc(O)cc2)NC(=O)[C@@H]2C[C@@H](O)CN2C(=O)[C@H]([C@@H](C)O)NC1=O [caspofungin],0.56%,0.765,-1.58,0.425,5.37
